Data: PubChem BioAssay AID2685 (National Center for Advancing Translational Sciences (NCATS), 2010)
Out of some 320,000 compounds screened, about 2,100 (0.66%) were called active. Roughly 53% stayed inconclusive and do not appear here. The call rests on the fitted dose curve; in most records, active means well fitted inhibition curve with a large enough effect in the signal ratio, with a control signal flat (not every such curve was filed as active); inconclusive means small, poorly fitted or top-dose-only effect, or effect the other way, or a change in a side signal; inactive means flat fitted curve, though single readings scatter; the % refers to the signal ratio. For the sample, actives were picked, then their nearest neighbours and some compounds at random.

Test: qHTS Assay for Lipid Storage Modulators in Drosophila S3 Cells;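 on cell number change: cells counted by Cell Tracker Red CMTPX staining in the red channel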; on lipid storage change, negative = inhibition: on the % scale 0 is the no-effect control and ±100 the full control effect
Conditions: BODIPY lipid droplet fluorescence, 18-24 h, cells fed with added oleic acid; cell number change: measured here: cell count max response; series mostly up to 46.1 µM; lipid storage change, negative = inhibition: at the top concentration
Source text: NIH Molecular Libraries Probe Production Centers Network [MLPCN] NIH Chemical Genomics Center [NCGC] MLPCN Grant: 1 R03 MH085686-01 Assay Submitter (PI): Beller, Mathias; Max-Planck-Institut fur Biophysikalische Chemie NCGC Assay Overview: Storing lipids as a reservoir for energy or the anabolism of elementary metabolites is a common feature of probably all cells and is conserved from bacteria to humans. The universal cellular lipid storage organelle is the so-called lipid storage droplet (LD). Although ubiquitous, LDs share a simple structure composed of a hydrophobic core that harbors the storage lipids, which is shielded by a droplet-specific phospholipid monolayer to which proteins are attached. The current model of LD biogenesis involves an incorporation of the lipid core into the membrane leaflets of the endoplasmic reticulum (ER) followed by a subsequent budding-like maturation of a LD, which ultimately pinches off. Once released, LD volume can increase by localized lipogenesis or fusion of existing droplet. Storage lipids are re-mobilized enzymatically by lipase activity. Lipase regulation in the adipocyte is heavily studied and involves multiple components including catecholamine signaling, the LD-associated proteins Perilipin and comparative gene identification (CGI-58) and at least two lipases named hormone sensitive lipase (HSL) and adipocyte triglyceride lipase (ATGL). LD regulation outside of the adipocyte is poorly understood and only few components are known. However, there is an urgent need to learn more about ectopic fat depots as mislocalized storage of lipids, for example in the liver or muscle, is an eminent health problem associated with insulin resistance or the metabolic syndrome. We developed a laser-scanning cytometer assay to enable 1,536-well screening and combined the results of the small molecules screen with an RNAi database based on lipid storage.
Triacsin C (Sigma-Aldrich T-4540), an inhibitor of long-chain fatty acyl CoA synthetase that blocks synthesis of triglycerides, was used as a positive control for lipid under-storage. A total of 23 nL of compound solution of different concentrations were transferred to the assay plates using a Kalypsys pin tool equipped with a 1,536-pin array containing 10-nL slotted pins (FP1S10, 0.457-mm diameter, 50.8 mm long; V&P Scientific). One microliter of oleic acid (400 uM) was added, and the plate was lidded with stainless steel rubber gasket lined lids containing pinholes. […] Fluorescence was detected by excitation of the fluorophores with a 488-nm laser on an Acumen Explorer (TTP Lab Tech). The total intensity in channel 2 (500-530 nm) reflected lipid droplet accumulation. Cells were detected using channel 3 (575-640 nm) with 5-um width and 100-um depth filters. The ratio of the number of objects in PMT channel 2 over the number of objects in PMT channel 3 was also calculated. Percent activity was computed relative to an internal control (100% inhibited lipid droplet deposition due to the presence of 20 uM Triacsin C), which was added to 32 wells/plate.
Potency means the concentration at half of the fitted maximal effect.

| Compound | lipid storage change, negative = inhibition | cell number change | Potency | outcome |
| --- | --- | --- | --- | --- |
| CNCCc1ccccc1 | -5.67% (inactive) | -6.21% | – | – |
| CCC(C)n1c(O)c(C=NCCN2CCOCC2)c(=O)[nH]c1=S (configuration not stated) | -7.01% (inactive) | 0.504% | – | – |
| CCC1CCCCN1CC(=O)c1ccc(OC(F)F)cc1 (configuration not stated) | 1.27% (inactive) | 2.66% | – | – |
| CC(=O)N(C1=NCCCS1)c1ccc(Cl)cc1 | – | -2.46% | – | inactive |
| CN(Cc1ccccc1)C1CCCN(C(=O)COc2ccccc2Cl)C1 (configuration not stated) | 3.21% (inactive) | 12% | – | – |
| NC(=O)C1CCN(/C=C2\C(=O)NC(=O)N(Cc3ccco3)C2=O)CC1 | – | 6.38% | – | inactive |
| CSc1ccccc1C(=O)C1CCCN(Cc2cccc(C)n2)C1 (configuration not stated) | 3.17% (inactive) | 5.61% | – | – |
| CCC(=NCCO)c1c(O)n(-c2ccc(Cl)cc2)c(=O)[nH]c1=O | 2.83% (inactive) | 11.3% | – | – |
| COC(=O)C1=CO[C@@H](C)[C@@H]2CN3CC[C@]4(C(=O)Nc5ccccc54)[C@@H]3C[C@H]12 | -0.0503% (inactive) | -15.3% | – | – |
| CCN(CC)c1nc2c(C)cccn2c(=O)c1C=C1C(=O)NC(=O)NC1=O | – | 3.76% | – | inactive |
| Cc1ccccc1-n1c(/C=C/c2ccccn2)nc2ccccc2c1=O | 21.2% (inactive) | 15.7% | – | – |
| COC(=O)C1=C(c2ccc(-c3ccccc3)c(F)c2)C[C@@H]2CC[C@H]1N2C(=O)NCC1CC1 | 4.03% (inactive) | -12.8% | – | – |
| COc1ccc(-n2c(O)c(C(C)=NCCN3CCNCC3)c(=O)[nH]c2=O)cc1 | -10.9% (inactive) | -2.05% | – | – |
| COC(=O)C1=C(c2ccc(-c3ccccc3)c(F)c2)C[C@@H]2CC[C@H]1N2C(=O)NCCOc1ccccc1Cl | – | -24.1% | 14.6 µM (active) | – |
| Cn1c(=O)c2c(nc(N/N=C/c3c(O)n(-c4ccccc4)c(=S)[nH]c3=O)n2C)n(C)c1=O | 12.3% (inactive) | 0.523% | – | – |
| Cn1c(O)c(/C=C2\C=c3ccccc3=NC2=O)c(=O)n(C)c1=O | 9.12% (inactive) | 5.41% | – | – |
| Cc1ccc2[nH]c3c(c2c1)CN(C(=O)CN1C[C@H]2C[C@@H](C1)c1cccc(=O)n1C2)CC3 | 17.7% (inactive) | 14.9% | – | – |
| COC(=O)C1=C(c2ccccc2OCc2ccccc2)C[C@@H]2CC[C@H]1N2C(=O)NCc1ccc(OC)cc1 | -5.69% (inactive) | -4.45% | – | – |
| CC(=O)Nc1ccccc1OC(=O)N1CCOCC1 | – | – | 18.4 µM (active) | – |
| O=P(O)(O)Cc1ccccc1OP(=O)(c1ccccc1)c1ccccc1 | 9.67% (inactive) | -17.7% | – | – |

| Compound | lipid storage change, negative = inhibition | cell number change | Potency | outcome |
| --- | --- | --- | --- | --- |
| CN(C)c1ccc(NC(=O)CN2C(=O)CN=C(c3ccccc3)c3ccccc32)cc1 | – | -43.3% | 10.3 µM (active) | – |
| O=C1CN=C(c2ccccc2)c2ccccc2N1Cc1ccc(C(F)(F)F)cc1 | – | – | – | inactive |
| CCC1CCCCN1C(=O)Cn1c(=O)oc2ccccc21 (configuration not stated) | – | – | 1.46 µM (active) | – |
| O=C(Nc1ccc(OC(=O)N2CCCC2)cc1)N1CCOCC1 | 0.334% (inactive) | 2.4% | – | – |
| CC1=C(C(=O)Nc2ccccc2)S(=O)(=O)CCO1 | -28.7% (inactive) | -13.4% | – | – |
| Cc1cc(C(=O)Nc2ccccc2)nn1C(C)(C)C | 0.971% (inactive) | 13.1% | – | – |
| CCCCCCn1c(=O)c(C(=O)Nc2ncccc2O)c(O)c2ccccc21 | – | -21.9% | 7.31 µM (active) | – |
| Cc1ccccc1-n1c(O)c(C(c2ccncc2)c2c(O)n(-c3ccccc3C)c(=O)[nH]c2=O)c(=O)[nH]c1=O | -7.77% (inactive) | 5.35% | – | – |
| O=C(Nc1ccc(Cl)c(Cl)c1)c1ccco1 | – | 4.2% | 14.6 µM (active) | – |
| CN1CCc2c([nH]c3ccccc23)C1 | -12% (inactive) | -7.02% | – | – |
| O=C(Nc1ccc(Cl)cc1)N1CC2CC(C1)c1cccc(=O)n1C2 (configuration not stated) | – | -2.6% | 1.84 µM (active) | – |
| CCOC(=O)c1cccc([P+](=O)O)c1 | 3.53% (inactive) | 4.86% | – | – |
| Cc1cc2oc(=O)cc(-c3cc4ccccc4o3)c2cc1OC(=O)N(C)C | – | 20.3% | 18.4 µM (active) | – |
| COc1cc(C=C2C(=O)NC(=O)NC2=O)cc(OC)c1OC | 7.23% (inactive) | 8.46% | – | – |
| O=C(Nc1ccccc1OC(=O)N1CCCCC1)N1CCCCC1 | 2.68% (inactive) | 3.87% | – | – |
| O=C(c1ccc(Br)cc1)C12CN3CN(CN(C3)C1)C2 | 2.2% (inactive) | 8.31% | – | – |
| COC(=O)C1=C(c2ccccc2OCc2ccccc2)C[C@@H]2CC[C@H]1N2C(=O)NCc1ccccc1 | – | -13.3% | – | inactive |
| O=C(Cn1c(=O)n(CC2CS2)c2ccccc21)N1CCCCCC1 (configuration not stated) | 1.02% (inactive) | 9.44% | – | – |
| COc1cccc(NC2=NCCCS2)c1 | 11.1% (inactive) | 15% | – | – |
| C=C[C@@H]1C2=CCOC(=O)C2=CO[C@H]1O[C@@H]1O[C@H](CO)[C@@H](O)[C@H](O)[C@H]1O | 2.15% (inactive) | -27.7% | – | – |

| Compound | lipid storage change, negative = inhibition | cell number change | Potency | outcome |
| --- | --- | --- | --- | --- |
| CCN(CC)CCN=Cc1c(O)n(CCc2ccccc2)c(=O)[nH]c1=O | 2.23% (inactive) | 12.9% | – | – |
| C/C=C1/CC(C)C(C)(O)C(=O)OCC2CCN3CCC(OC1=O)C23 (configuration not stated) | 1.68% (inactive) | 3.31% | – | – |
| O=C1NC(=O)C(CCc2ccncc2)(Cc2ccc(OCc3ccccc3)cc2)C(=O)N1 | -0.298% (inactive) | 9.1% | – | – |
| CC1=C(C(=O)Nc2ccccc2)SCCO1 | – | -0.928% | 18.4 µM (active) | – |
| COc1ccc(Oc2c(C)oc3cc(OC(=O)N(C)C)ccc3c2=O)cc1 | 3.93% (inactive) | 27.6% | – | – |
| CCN(CC)CCN=Cc1c(O)n(C2CCCCCC2)c(=O)[nH]c1=O | – | -10.3% | 18.4 µM (active) | – |
| O=C1NC(=O)C(Cc2cccs2)C(=O)N1 | – | -13% | 25.9 µM (active) | – |
| CC(C)(C)N(NC(=O)c1ccccc1)C(=O)c1ccccc1 | 3.31% (inactive) | 1.15% | – | – |
| COC(=O)C1=C(c2ccc(-c3ccccc3)c(F)c2)C[C@@H]2CC[C@H]1N2C(=O)NC1Cc2ccccc2C1 | – | -24.5% | 7.31 µM (active) | – |
| Cc1ccc(-n2c(O)c(/C=N/NC(=O)c3ccncc3)c(=O)[nH]c2=O)cc1 | -4.67% (inactive) | -2.6% | – | – |
| CN(C)C(=O)Nc1cccc(OC(=O)N(C)C)c1 | – | – | 32.6 µM (active) | – |
| O=C(Nc1ccc(F)cc1)N1CC2CC(C1)c1cccc(=O)n1C2 (configuration not stated) | -5.85% (inactive) | -3.93% | – | – |
| CCCCOc1ccc(CC2C(=O)N(C)C(=O)N(C)C2=O)cc1 | 13.1% (inactive) | -19.6% | – | – |
| C(CCc1nn[nH]n1)CCc1nn[nH]n1 | -0.854% (inactive) | 0.918% | – | – |
| CC1(C)CC(n2[nH]c(=O)c3c2NC(=O)CSC3c2ccc(F)cc2)CCO1 (configuration not stated) | 5.29% (inactive) | 1.16% | – | – |
| CC1(C)COC(Nc2ccc(Cl)cc2)=N1 | 7.18% (inactive) | 0.527% | – | – |
| COc1ccccc1C(=O)C1CCCN(Cc2cnc(C)s2)C1 (configuration not stated) | 2.31% (inactive) | 3.73% | – | – |
| Cc1cccc(-n2c(-c3ccc([N+](=O)[O-])cc3)nc3ccccc3c2=O)c1 | 10.9% (inactive) | -0.157% | – | – |
